# AmpC no deterg: qHTS Inhibitors of AmpC Beta-Lactamase (assay without detergent) | AmpC nitrocefin hydrolysis, absorbance 480 nm, 0.0001% Triton | Potency, µM (top dose mostly 57.1 µM), for inactives: at the highest dose activity change, negative = inhibition, usual class: inhibitors | actives 0.52% (n = 330,000);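 note: plate controls were no compound for no effect and no enzyme for full effect; nearly all actives have a fitted effect of over 20% in size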
# Target sequence (P00811 whole entry, looked up): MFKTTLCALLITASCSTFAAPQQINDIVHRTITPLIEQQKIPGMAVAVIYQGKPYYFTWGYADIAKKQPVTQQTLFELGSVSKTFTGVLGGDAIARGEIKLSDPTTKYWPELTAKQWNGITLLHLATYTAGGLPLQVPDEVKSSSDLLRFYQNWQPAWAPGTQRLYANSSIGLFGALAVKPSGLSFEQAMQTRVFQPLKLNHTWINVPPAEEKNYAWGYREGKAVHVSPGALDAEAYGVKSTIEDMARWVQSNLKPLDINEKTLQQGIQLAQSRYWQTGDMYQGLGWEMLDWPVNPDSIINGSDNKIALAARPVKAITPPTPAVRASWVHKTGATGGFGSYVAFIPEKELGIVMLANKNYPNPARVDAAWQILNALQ
#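 AmpC (5.3 nM in the dispensed reagent) in 20 mM phosphate pH 7.0 with 0.01% (detergent screen) or 0.0001% Triton X-100 was preincubated with compounds for 15 min at room temperature. Nitrocefin was then added from an 800 uM solution, and hydrolysis was followed at 480 nm.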
# LASV entry inh: qHTS for Inhibitors of binding or entry into cells for Lassa Virus; actives 1.2% (n = 300,000); AID 540256, 2011; Lassa virus pseudotype entry inhibition, cell reporter; Potency, µM (doses to about 37.9 µM), for the others: at the top dose activity change, negative = inhibition, actives largely listed as inhibitors; calls by dose curve; tested in HEK293 cells; note: nearly all actives have a fitted effect of over 50% in size
# AMA1-RON2 inh: qHTS for Inhibitors of AMA1-RON; Towards Development of Antimalarial Drug Lead: Primary Screen; Plasmodium falciparum AMA1 (3D7) - RON2 peptide interaction; AlphaScreen AMA1-biotinylated RON2 peptide binding; Potency, µM (top dose mostly 58.2 µM), for the others: top-dose activity change, negative = inhibition, actives largely listed as inhibitors; actives 0.2% (n = 360,000); AID 720542, 2013;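 note: 0% = vehicle wells and -100% = peptide control; nearly all actives have a fitted effect of over 45% in size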
#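 AMA1 (3D7) with his tag at 25 nM final met compounds first, then biotinylated RON2 peptide at 25 nM; detection used donor plus acceptor beads, 10 µg/mL apiece, read by AlphaScreen after 30 min at room temperature.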
# Marburg entry inh: qHTS for inhibitors of binding or entry into cells for Marburg Virus | Marburg virus pseudotyped entry inhibition, cell reporter | actives 1.8% (n = 300,000) | AID 540276, 2011 | Potency, µM (highest dose often 37.8 µM), without a hit: at the top dose activity change, negative = inhibition, actives largely listed as inhibitors; calls by dose curve; tested in HEK293 cells
# AmpC detergent: qHTS Inhibitors of AmpC Beta-Lactamase (assay with detergent) | P00811 | AmpC hydrolysis of nitrocefin, absorbance 480 nm, 0.01% Triton | Potency, µM (top dose mostly 114 µM), inactives show at the highest dose activity change, negative = inhibition, most hits filed as inhibitors | actives 0.041% (n = 370,000);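 note: 0% = no-compound wells and -100% = no-enzyme wells; nearly all actives have a fitted effect of over 25% in size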
#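 20 mM phosphate pH 7.0 + 0.01% (detergent screen) or 0.0001% Triton X-100; 5.3 nM AmpC reagent; cpd preinc 15 min RT; nitrocefin (800 uM stock) to start; A480 q20 s × 4 min; Activity was normalised to no-enzyme and no-compound control wells.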
# Numbers without * were called inactive; ? = inconclusive; · = no result given; ! = repeats disagree; [ ] = remark or other dose. Hits are enriched below; roughly 2.3% of the tested compounds scored in any of these assays. Unless noted, calls come from the whole dose curve; as a rule, active = well fitted curve in the direction sought with a large enough effect; inconclusive = small, poorly fitted or top-dose-only effect, or another doubt; inactive = no such curve, though single readings can be large; an effect the other way counts as inactive or inconclusive. Unless noted, % is set by controls: 0 for no effect and ±100 for the full control effect; potency is the fitted concentration of half-maximal effect.
SMILES,AmpC no deterg,LASV entry inh,AMA1-RON2 inh,Marburg entry inh,AmpC detergent
COc1ccc(-c2cnc(SCC(=O)Nc3nc(C(C)(C)C)cs3)n2Cc2ccco2)cc1,-30.3%,12.6µM*,-28.8%,?,0.9%
CC(Oc1ccccc1F)C(=O)Nc1ccc2ccccc2c1 (configuration not stated),-21.8%,?,17.1%,?,-1.6%
Cc1cccc(NC(=S)N=Nc2c(O)[nH]c3ccccc23)c1,31.6µM*,?,5.7%,?,?
CC(=O)c1ccc([C@@H]2C=C[C@H](O)[C@@H](CO)O2)cc1,·,·,·,22.7%[14.2 µM],·
CC(=O)O[C@@H]1C[C@H]2C(C)(C)C(=O)C=C[C@]2(C)[C@H]2CC[C@@]3(C)[C@H](c4ccoc4)OC(=O)[C@H]4O[C@]43[C@@]21C,102.7%,18.4µM*,-20.5%,?,-9.5%
Cc1ccc2c(c1)cc(C(=O)NCc1ccc(F)cc1)n2C,·,2µM*,·,?,18.3%
COc1ccc(CNC(=O)Cn2c(=O)nc(-c3ccccc3F)c3cc(Cl)ccc32)cc1,·,-14.1%[46.1 µM],·,·,9.4%
Cc1cc(/C=N/NC(=O)c2cccs2)c(C)n1-c1ccccc1,?,2.06µM*,80.6%,?,-4.6%
Cc1ccc(C(=O)NCCSc2ccccc2)cc1S(=O)(=O)Nc1ccccc1,-42.7%,?,-7.9%,23.1µM*,-5.8%
O=c1c2c(nc3c(-c4cccc5ccccc45)c[nH]n13)CCC2,-32.0%,3.0%,42.2%,-6.5%,-4.2%
Cc1cccc(NC(=O)CSc2nc3ccccc3c3nc(CCc4c(C)n[nH]c4C)nn23)c1,136.6%,?,-18.2%,18.3µM*,?
COc1ccc(OC)c(CNC(=O)c2nn(-c3ccc(OC)c(Cl)c3)c(=O)c3c2c2ccccc2n3C)c1,·,-6.3%[46.1 µM],·,0.3%[46.1 µM],7.2%
CCC(=O)N(CCC(Cc1ccccc1)c1ccc2c(c1)OCO2)Cc1ccccc1F (configuration not stated),4.1%,?,-13.9%,12.6µM*,-7.1%
O=S(=O)(c1ccc2[nH]c3c(c2c1)CCCCC3)N1CCN(c2cccc(Cl)c2)CC1,·,?,·,·,24.8%
Clc1ccc(OCCCCCN2CCCC2)c(Br)c1,3.8%,?,-2.9%,?,-4.1%
CCOc1ccc(C2=Nn3c(nnc3-c3ccc(OC)cc3)SC2)cc1,17.0%,?,-6.7%,5.17µM*,?
COc1ccccc1N1CCN(/N=C/C=C/c2ccccc2[N+](=O)[O-])CC1,44.9%,4.7%[46.1 µM],5.62µM*,?,0.1%
COc1ccc(-c2nnnn2CCc2ccccc2)cc1,0.199µM*,4.4%,-5.8%,19.6%,3.4%
Cc1cccc(COCC(Cc2ccccc2)N2CCN(C(=O)c3cc(Cl)cc(Cl)c3)CCC2=O)c1 (configuration not stated),211.6%,?,-1.7%,?,1.0%
CC1CCCN(CCCCOc2cccc(Br)c2)C1 (configuration not stated),-6.8%,3.26µM*,-10.3%,2.91µM*,-6.9%
O=C(c1cnn2c1NC(c1ccco1)CC2C(F)(F)F)N1CCN(c2cccc(Cl)c2)CC1 (configuration not stated),56.2%,12.6µM*,-15.7%,?,3.8%
CCOC(=O)c1nn(-c2ccc(Br)cc2)cc1C(=O)c1cccc2ccccc12,-9.2%,?,-9.1%,5.8µM*,-3.9%
Oc1ccccc1/C=N/Nc1cc(N2CCCC2)nc(N2CCCC2)n1,-27.5%,?,-8.8%,2.31µM*,1.1%
COc1ccc(/C=N/NC(=O)c2cc(OC)c(OC)c(OC)c2)cc1CN1CCc2cc(OC)c(OC)cc2C1C (configuration not stated),96.4%,-20.1%,-12.2%,14.1µM*,1.5%
N#CC1=C(N)SC(N)=C(C#N)C1c1ccc(C(F)(F)F)cc1,-31.3%,·,·,7.5%,-13.8%
SMILES,AmpC no deterg,LASV entry inh,AMA1-RON2 inh,Marburg entry inh,AmpC detergent
Cn1c(/C=C/c2ccccc2)nc2ccccc2c1=O,6.8%,9.4%,-4.2%,?,0.5%
Oc1cccc(Nc2c3ccccc3nc3ccccc23)c1,-52.7%,·,-5.9%,·,10.5%
Cc1cccc(N(Cc2ccccc2)C(=O)c2cc(S(=O)(=O)N3CCOCC3)ccc2Cl)c1,77.1%,?,-16.1%,12.6µM*,0.8%
Cc1cc2oc(=O)cc(CSc3nc(N)cc(N)n3)c2cc1C(C)C,2.82µM*,11.1%,-10.4%,-7.4%,-6.4%
CCOc1ccc(CCNC(=O)c2nn(C)c3c2CSc2ccccc2-3)cc1,·,3.4%[46.1 µM],·,-19.1%[46.1 µM],-9.6%
CCCCn1c(SCC(=O)c2ccccc2)nc2sc3c(c2c1=O)CCCC3,·,?,·,·,16.4%
CC1=CC(=O)C(C(C)C)=C/C1=N/OS(=O)(=O)c1ccccc1,-21.9%,·,?,·,-0.6%
O=[N+]([O-])c1ccc(NN=Cc2ccc(O)cc2O)nc1,·,?,44.6%,?,·
COc1ccc(CNC(=O)c2nc(Cn3nc(C)c(Br)c3C)no2)cc1OC,·,-6.2%[46.1 µM],·,?,-3.4%
NS(=O)(=O)c1cccc(NC(=O)Nc2ccc(Cl)cc2)c1,14.1µM*,?,8.6%,-1.1%[46.1 µM],-4.5%
C[C@@H](C(=O)NCC1CC1)[C@H]1C[C@]1(C)[C@H](NC(=O)OCc1ccccc1)c1ccccc1,30.5%,?,2.7%,-2.0%,?
COc1ccc(C(c2nnnn2C2CCCCC2)N2CCN(c3ccc(OC)cc3)CC2)cc1 (configuration not stated),49.0%,?,?,?,-2.9%
Cc1nc(N2CCN(C(=O)c3ccco3)CC2)c2c3c(sc2n1)CC(C)CC3 (configuration not stated),141.7%,?,-24.5%,13µM*,0.7%
CCOC(=O)c1cc(C#N)c(N2CCN(C(=O)c3ccccc3)CC2)nc1C(F)(F)F,-5.3%,11.2µM*,0.0%,?,-4.5%
COc1ccc(S(=O)(=O)N2CCN(c3ccc(F)cc3)CC2)cc1OC,-6.6%,·,0.0%,·,-0.7%
Cc1cc(-c2nn(-c3ccccc3F)cc2CN2CCCC(CO)C2)c(C)s1 (configuration not stated),-12.7%,?,-4.1%,5.62µM*,0.1%
CCOC(=O)C1CCN(C2=C(NS(=O)(=O)c3ccc(Cl)cc3)C(=O)c3ccccc3C2=O)CC1,-23.3%,-16.8%[46.1 µM],12.6µM*,?,4.1%
Fc1ccc(C2CC(c3ccccc3)n3ncnc3N2)cc1 (configuration not stated),-14.2%,0.5%,4.6%,-13.3%,-1.5%
N#Cc1nc(/C=C/c2ccc(F)cc2)oc1N1CCCCCC1,·,-12.6%[46.1 µM],·,-9.2%[46.1 µM],-6.3%
c1ccc(-c2cn3nc4c(nc3n2)CCCC4)cc1,-18.5%,1.12µM*,16.5%,1µM*,?

# High-throughput results: PubChem, National Center for Advancing Translational Sciences (NCATS)
